In PubChem BioAssay (NCI):
About 83,000 compounds went through this panel and 20% of them were active in at least one assay; those are over-represented in the sample as a whole.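 For each line, cells grew in 96-well plates with the test compound present at a single concentration for 48 hours.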 A number with no mark means an inactive call. Active and inactive are the calls of the source.

system: COLO 205 colon; assay: NCI-60 one-dose screen, 48 h (100 = growth as untreated, 0 = no growth, -100 = all killed); settings: 10 µM unless noted
Method: Cells are grown in 96 well plates and exposed to the test compound for 48 hours. Compounds are tested at a single concentration, which is 10^-5 M for most compounds. The reported endpoint is percent growth (GI% or GIPRCNT), where numbers from 0 - 100% represent growth inhibition, and numbers from -100% - 0 represent cell death. For example, a value of 40 represents 60% growth inhibition. A value of 0 means no net growth occurred over the course of the experiment. A value of -40 indicates 40% of cells at the beginning of the experiment died by the end of the experiment. A value of -100 means all cells are dead at the end of the experiment.
NCI-60 Human Tumor Cell Lines Screen was performed using the standard one-dose NCI protocol, which is described in more detail at https://dtp.cancer.gov/discovery_development/nci-60/default.htm.
Compounds with GIPRCNT values below 10 were considered active. Activity score was based on GIPRCNT using the following formula: […]
Score is 0 for GIPRCNT values of 100 or above, 50 for GIPRCNT values of 0, and 100 for GIPRCNT values of -100.

Structure (SMILES) | growth
Cc1ccc(N(CC(=O)Nc2ccc(S(=O)(=O)N3CCC(N4CCCC4)CC3)cc2)S(=O)(=O)c2ccc(Cl)cc2)cc1 | -60.5% (active)
CN(C)c1ccc(N)c2ccccc12 | 19.6%
CC(=O)c1c(C)[nH]c(-c2nc3ccc(N4CCN(C)CC4)cc3[nH]2)c1-c1ccc(N(C)C)cc1 | 7% (active)
CN1CCN(c2ccc3nc(-c4[nH]ncc4Nc4ncnc5[nH]ccc45)[nH]c3c2)CC1 | -59.8% (active)
Cc1ccc(Nc2c(C(N)=O)cnc3ccc(S(=O)(=O)Nc4cc(C)on4)cc23)cc1 | 101%
CCN1CCN(C(=O)[C@]23CCC(C)(C)C[C@@H]2C2=CC[C@@H]4[C@@]5(C)C/C(=C/c6cccnc6)C(=O)C(C)(C)[C@@H]5CC[C@@]4(C)[C@]2(C)CC3)CC1 | 25.9%
Clc1ccc2[nH]cc(-c3nc(-c4c[nH]c5ncccc45)cs3)c2c1 | 18.3%
O=C1C(Cl)=C(Nc2ccc(S(=O)(=O)c3ccc(NC4=C(Cl)C(=O)c5ccccc5C4=O)cc3)cc2)C(=O)c2ccccc21 | -54.9% (active)
COc1ccc(OCC(CO)N2CCN(c3ccccc3)CC2)cc1 (stereo not given) | 96.3%
Oc1ccccc1/C=N\NC(=S)Nc1ccc(F)cc1 | 50.3%
N#C/C(=C\c1ccc(-c2ccc(Br)cc2)o1)c1nc(-c2ccco2)cs1 | 102%
CCCCCC1CCCCN1C(=O)OCC (stereo not given) | 101%
CN(C)c1cccc2[nH]c(-c3[nH]ncc3Nc3ccnc(N)n3)nc12 | -64% (active)
COC1=C(Br)C(=O)C(OC)=C(Br)C1=O | 110%
Nc1c(C(=O)Nc2cccc3ccccc23)sc2nc3c(cc12)CCCC3 | -3.36% (active)
O=C(NC1=CC(=O)c2ccccc2C1=O)c1ccccc1 | 48%
CCN1CCN(C(=O)[C@]23CC[C@@H](C)[C@H](C)[C@H]2C2=CC[C@@H]4[C@@]5(C)C/C(=C/c6cccc(OC)c6OC)C(=O)C(C)(C)[C@@H]5CC[C@@]4(C)[C@]2(C)CC3)CC1 | 32.2%
N#CC1C(=N)Cc2ccccc2-c2ccccc21 (stereo not given) | 51.4%
COc1ccc(NC(=S)N/N=C/c2ccccc2SSCCC(=O)OC[C@H]2O[C@H](O)[C@H](O)[C@@H](O)[C@@H]2O)cc1 | 100%
O=C1c2cc3c(cc2-c2c1c1ccc(F)cc1c(=O)n2CCCN1CCOCC1)OCO3 | 55.1%

Structure (SMILES) | growth
NCCn1cc(-c2nc(-c3c[nH]c4ncccc34)cs2)c2cc(F)ccc21 | 49.2%
C=C(C)[C@@H]1CC[C@]2(C=NCCCNCCCCNCCCN)CC[C@]3(C)[C@H](CC[C@@H]4[C@@]5(C)CCCNC(C)(C)[C@@H]5CC[C@]43C)[C@@H]12 | 79.1%
COc1cc(/C=C/c2cc(/C=C/c3ccc(O)c(OC)c3)n(-c3ccccc3)c(=O)n2)ccc1O | 71.3%
COC(=O)[C@]12CC[C@@H](C)[C@H](C)[C@@H]1C1=CC[C@@H]3[C@@]4(C)CC(=O)[C@H](OC(=O)c5ccco5)[C@@]5(C)COC(=C45)C[C@@]3(C)[C@]1(C)CC2 | -40.6% (active)
Cn1cnc2c1c(=O)n(CCC(=O)Nc1ccc(F)cc1)c(=O)n2C | 104%
CC1(C)C(=O)/C(=C\c2ccccn2)C[C@]2(C)[C@H]3CC[C@@H]4[C@@H](C(=O)/C=C/c5ccccn5)CC[C@@]4(C)[C@]3(C)CC[C@@H]12 | -34.4% (active)
COc1ccc2[nH]cc(-c3nc(-c4c[nH]c5ncccc45)cs3)c2c1 | -10.2% (active)
c1csc(-c2nc(-c3cc4ccccc4c(N4CCOCC4)n3)cs2)c1 | 20.5%
Fc1ccc2nc(-c3cc(-c4ccc5c(c4)OCO5)n[nH]3)[nH]c2c1 | 84.7%
C=C(C)[C@@H]1CC[C@]2(C(=O)O)CC[C@]3(C)[C@H](CC[C@@H]4[C@@]5(C)C/C(=C/c6cccc(I)c6)C(=O)C(C)(C)[C@@H]5CC[C@]43C)[C@@H]12 | 28%
C=C(C)[C@@H]1CC[C@]2(C(=O)N3CCCNCC3)CC[C@]3(C)[C@H](CC[C@@H]4[C@@]5(C)CCC(=O)C(C)(C)[C@@H]5CC[C@]43C)[C@@H]12 | 101%
COc1cc2[nH]c(C(=O)c3cc(OC)c(OC)c(OC)c3)c(N)c2cc1C#CCO | -35.8% (active)
CCC(c1ccc(OC)cc1)C(CC)c1ccc(O)c(CN2CCCCC2)c1 (stereo not given) | -12.9% (active)
CCCCN1CCCCn2c1nc1c2c(=O)n(C)c(=O)n1C | 114%
OCC(CO)(CCl)CCl | 105%
O=C1c2ccccc2C(=Cc2ccccc2)c2ccccc21 | -21.1% (active)
NC1=NN(c2ccccc2)C(=O)/C1=C/c1ccc(Cl)cc1 | 95.7%
CC1(C)C(=O)CC[C@]2(C)[C@H]3C(=O)C=C4[C@@H]5C[C@@](C)(C(=O)NCCNCCN)CC[C@]5(C)CC[C@@]4(C)[C@]3(C)CC[C@@H]12 | 108%
NC(=O)[C@@H]1CC2CCC1C2 (stereo not given in full) | 107%
Cc1cc(N(CCCNc2ccnc3cc(Cl)ccc23)Cc2ccco2)nc(Cl)n1 | 24.5%
